Consider 27 molecules from PubChem BioAssay (Tox21).

SMILES strings stand for the structures. “And” between values parts separate entries of the source, which are not always exact repeats. Equal entries are not always repeated. Values without a mark were called inactive. The source made the active and inactive calls. Unless noted, calls come from the whole dose curve; as a rule, active = well fitted curve in the direction sought with a large enough effect in the repeat runs; inconclusive = weak or mixed curves; inactive = no such curve, though single readings can be large; an effect the other way counts as inactive or inconclusive.

Experiment [1] can be described thus: qHTS assay to identify small molecule antagonists of the thyroid receptor (TR) signaling pathway - cell viability counter screen (AID 743064). Note: nearly all actives have a fitted effect of over 50% in size. Note: potency is the fitted concentration of half-maximal effect. Put shortly: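 Fluorescence from CellTiter-Fluor, added after 23.5 h exposure at 37 °C, reported viability of GH3.TRE-Luc cells co-treated with compound and 1 nM T3. Measured in the same wells as the luciferase TR readout.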

In experiment [2] the test system is thyroid hormone receptor (rat, GH3 cells). The experiment is described as follows: qHTS assay to identify small molecule agonists of the thyroid receptor (TR) signaling pathway (AID 743066; calls by dose curve; note: potency is the fitted concentration of half-maximal effect). (In general: In qHTS, concentration-response curves come from the screen itself.)
Experiment [3] in a line: qHTS assay to identify small molecule antagonists of the estrogen receptor alpha (ER-alpha) signaling pathway - cell viability counter screen (AID 743074; calls by dose curve;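 note: HEK293 cells carrying ER-alpha-UAS-bla reporter stimulated with 17beta-estradiol; nearly all actives have a fitted effect of over 45% in size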).
A short description of experiment [4]: qHTS assay to identify small molecule antagonists of the estrogen receptor alpha (ER-alpha) signaling pathway using the BG1 cell line - cell viability counter screen (AID 743081).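 Note: compound given together with 17beta-estradiol as the ER stimulus; nearly all actives have a fitted effect of over 45% in size.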
The next experiment concerns the target Aromatase (Homo sapiens) (UniProt P11511). In words: qHTS assay to identify aromatase inhibitors (AID 743083). Note: nearly all actives have a fitted effect of over 55% in size. Note: potency is the fitted concentration of half-maximal effect.
For experiment [5], the target named is Estrogen receptor (Homo sapiens) (UniProt P03372). The experiment is described as follows: qHTS assay to identify small molecule antagonists of the estrogen receptor alpha (ER-alpha) signaling pathway (AID 743069; active = well fitted curve in the direction sought with a large enough effect in the signal ratio in the repeat runs, not every such curve was filed as active; inconclusive = weak or mixed curves, or effect the other way; inactive = no such curve, though single readings can be large or run the other way; the % refers to the signal ratio; note: potency is the fitted concentration of half-maximal effect). In outline: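 A 17beta-estradiol challenge was applied right after compound transfer to ER-alpha-UAS-bla HEK293 cells previously kept in charcoal-stripped serum. Plates stood 18 hr at 37C and 5% CO2; fluorescence was read following 2 hr FRET substrate loading at room temperature.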
Chain of Estrogen receptor (Homo sapiens) (P03372 whole entry, looked up): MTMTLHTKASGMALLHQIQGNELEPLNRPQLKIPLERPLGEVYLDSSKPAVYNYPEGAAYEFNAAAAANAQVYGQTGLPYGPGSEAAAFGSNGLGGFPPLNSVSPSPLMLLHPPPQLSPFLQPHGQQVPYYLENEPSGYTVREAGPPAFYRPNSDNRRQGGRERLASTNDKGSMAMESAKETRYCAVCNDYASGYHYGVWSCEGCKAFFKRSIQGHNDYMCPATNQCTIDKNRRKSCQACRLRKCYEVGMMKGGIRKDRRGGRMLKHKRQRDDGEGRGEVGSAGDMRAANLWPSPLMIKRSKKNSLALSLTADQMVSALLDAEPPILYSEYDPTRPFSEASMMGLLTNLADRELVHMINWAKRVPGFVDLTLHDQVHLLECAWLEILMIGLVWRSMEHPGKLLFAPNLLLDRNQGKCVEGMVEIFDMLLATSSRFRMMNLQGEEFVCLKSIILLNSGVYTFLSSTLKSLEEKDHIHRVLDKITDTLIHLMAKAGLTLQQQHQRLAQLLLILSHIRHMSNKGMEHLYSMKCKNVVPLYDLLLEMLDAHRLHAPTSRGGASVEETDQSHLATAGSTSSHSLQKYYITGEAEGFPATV

The target is the same in experiment [6]. The experiment is described as follows: qHTS assay to identify small molecule agonists of the estrogen receptor alpha (ER-alpha) signaling pathway (AID 743075; calls by dose curve;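 note: HEK293 GripTite cells with ER-alpha and UAS-driven beta-lactamase reporter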; note: potency is the fitted concentration of half-maximal effect).
Experiment [7] has the same target. The experiment is described as follows: qHTS assay to identify small molecule agonists of the estrogen receptor alpha (ER-alpha) signaling pathway using the BG1 cell line (AID 743079). Note: nearly all actives have a fitted effect of over 20% in size. To be noted: BG1Luc4E2 cells, ERE-luciferase agonist, 22 h; activation: at 70.3 µM (top of the series).
Experiment [8] is described as follows: qHTS assay to identify small molecule antagonists of the estrogen receptor alpha (ER-alpha) signaling pathway using the BG1 cell line (AID 743080; calls by dose curve;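 note: BG1 cells stimulated with 17beta-estradiol alongside compound; nearly all actives have a fitted effect of over 25% in size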; note: potency is the fitted concentration of half-maximal effect). In outline:
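Luminescence from a 4×ERE-luciferase reporter in BG1-Luc-4E2 cells served as read-out. Cells, pre-cultured 5 days in stripped-serum phenol-red-free medium, were exposed to compound with 17beta-estradiol co-stimulation for 21.5 h at 37 C.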
% is set by controls: 0 for no effect and ±100 for the full control effect.

Chain of Aromatase (Homo sapiens) (P11511 whole entry, looked up): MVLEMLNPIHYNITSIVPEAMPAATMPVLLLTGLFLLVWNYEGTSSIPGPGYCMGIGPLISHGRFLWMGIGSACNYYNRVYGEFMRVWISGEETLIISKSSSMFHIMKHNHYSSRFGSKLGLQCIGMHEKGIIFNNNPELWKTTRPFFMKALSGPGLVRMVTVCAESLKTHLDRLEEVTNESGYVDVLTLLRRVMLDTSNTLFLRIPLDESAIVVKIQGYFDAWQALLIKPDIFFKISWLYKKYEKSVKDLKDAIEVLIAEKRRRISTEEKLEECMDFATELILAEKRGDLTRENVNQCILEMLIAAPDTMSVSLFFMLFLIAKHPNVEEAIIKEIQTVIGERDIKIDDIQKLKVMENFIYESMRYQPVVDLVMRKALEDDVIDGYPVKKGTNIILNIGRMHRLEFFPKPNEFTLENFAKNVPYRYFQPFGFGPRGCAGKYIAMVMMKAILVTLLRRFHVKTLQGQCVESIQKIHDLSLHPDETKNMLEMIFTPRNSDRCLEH

Turning to `COC(=O)c1ccccc1S(=O)(=O)NC(=O)Nc1nc(C)nc(OC)n1`, the Potency result (in [1]; in [2]; in [3]; in [4]; with Aromatase (Homo sapiens)) was “inactive” throughout.

Regarding `N#Cc1c[nH]cc1-c1cccc2c1OC(F)(F)O2`, the Potency is 27.3 µM (active) in experiment [1]; 13.8 µM [inhibitor] (active) in experiment [5]; 17.4 µM [inconclusive] (active) in experiment [6]; 48.6 µM (active) in [8]; 27.3 µM (active) with Aromatase (Homo sapiens). Moreover, the Potency entry in experiment [3], in experiment [7] and in [4] was “inactive” throughout.

Regarding `Nc1cc(Cl)ccc1Cl`, the Potency entry in experiment [1], in experiment [2], in [3] and in experiment [4] was “inactive” in each case.

Regarding `CCN(CC)C(=S)S`, the Potency in experiment [1] is 1.19 µM (active). Further, the Potency result in experiment [2], in experiment [5], in [3], in [6], in experiment [7] and in [4] was “inactive” in each case.

As for `Clc1c(Cl)c(Cl)c(Cl)c(Cl)c1Cl`, in experiment [1], the activity change, negative = cytotoxic is -0.947% [at 8.44 µM]. In experiment [2], the activation was -1.24% [at 8.08 µM]. The activity, negative = cytotoxicity in experiment [3] was 18.2% [at 6.72 µM]. Further, the activity change, negative = cytotoxicity in [4] is 5.59% [at 8.47 µM].

As for `CC(C)NCC(O)c1ccccc1Cl` (stereo not given), the Potency result in experiment [1], in [2], in experiment [5], in [3], in [6] and in experiment [7] was “inactive” throughout. For the same molecule, the Potency entry (in [8]; in [4]; with Aromatase (Homo sapiens)) was “inactive” in each case.

Take `O=[N+]([O-])c1cccc2cccc([N+](=O)[O-])c12`: the Potency entry in experiment [1], in [2], in experiment [3] and in experiment [4] was “inactive” each time.

Take `c1cc[n+]2c(c1)-c1cccc[n+]1CC2`: the Potency entry (in [1]; in [2]; in [5]; in experiment [3]; in experiment [6]; with Aromatase (Homo sapiens)) was “inactive” throughout.

In the case of `BrCCCBr`, the Potency entry (in experiment [1]; in [2]; in experiment [3]; in experiment [4]; in the experiment with Aromatase (Homo sapiens)) was “inactive” in each case.

For `CC(=O)[O-].CC(=O)[O-].[Co+2]`, the Potency result (in [1]; in experiment [2]; in experiment [3]; in experiment [4]; with Aromatase (Homo sapiens)) was “inactive” each time.

As for `O=C(O)[C@H](O)[C@@H](O)C(=O)O`, the Potency result in experiment [1], in experiment [2], in [5], in experiment [3], in [6] and in experiment [7] was “inactive” each time. Also, the Potency entry (in experiment [8]; in experiment [4]; with Aromatase (Homo sapiens)) was “inactive” throughout.

`CCNc1nc(NC(C)C(C)C)nc(SC)n1` (stereo not given): the Potency result in [1], in [2], in experiment [5], in [3], in [6] and in experiment [7] was “inactive” each time. The Potency result (in [8]; in [4]; in the experiment with Aromatase (Homo sapiens)) was “inactive” throughout.

`CN/C(=N\[N+](=O)[O-])NCc1cnc(Cl)s1`: the Potency entry in experiment [1], in [2], in experiment [5], in [3], in [6] and in experiment [7] was “inactive” in each case. Also, the Potency result (in experiment [8]; in experiment [4]; with Aromatase (Homo sapiens)) was “inactive” each time.

Take `O=c1c2ccccc2c(=O)c2c1cc(Cl)c1[nH]c3c([nH]c12)c(Cl)cc1c(=O)c2ccccc2c(=O)c13`: the Potency entry in experiment [1], in experiment [2], in experiment [5], in experiment [3], in experiment [6] and in experiment [7] was “inactive” in each case. The Potency entry (in experiment [8]; in experiment [4]; with Aromatase (Homo sapiens)) was “inactive” throughout.

On to `C=CCOC(=O)c1ccccc1N`, for which the Potency result in [1], in [2], in [5], in [3], in experiment [6] and in [7] was “inactive” each time. For the same molecule, the Potency result (in experiment [8]; in experiment [4]; with Aromatase (Homo sapiens)) was “inactive” in each case.

In the case of `CC(=O)C(Cl)C(=O)N(C)C` (stereo not given), the Potency result in experiment [1], in [2], in experiment [5], in experiment [3], in experiment [6] and in experiment [7] was “inactive” in each case. In addition, the Potency result (in experiment [8]; in experiment [4]; in the experiment with Aromatase (Homo sapiens)) was “inactive” each time.

Consider `Oc1ccc(Cl)c(Cl)c1`, for which the Potency entry (in experiment [1]; in experiment [2]; in experiment [3]; in experiment [8]; in experiment [4]; with Aromatase (Homo sapiens)) was “inactive” in each case. Besides, the Potency in experiment [6] is 60.7 µM [inconclusive] (active).

Regarding `CC(=O)[O-].CC(=O)[O-].O.O.O.[Pb+2]`, the Potency result (in experiment [1]; in experiment [2]; in experiment [3]; in [4]; with Aromatase (Homo sapiens)) was “inactive” throughout.

With `CC1CCCC1`, the Potency entry (in experiment [1]; in experiment [2]; in [3]; in [4]; in the experiment with Aromatase (Homo sapiens)) was “inactive” each time.

Consider `CN(C)C(=S)SSC(=S)N(C)C`, for which the Potency was 133 nM (active) and 9.55 µM (active) and 21.7 nM (active) in experiment [1]; 188 nM (active) and 47.9 nM (active) and 15.4 nM (active) with Aromatase (Homo sapiens). Moreover, the Potency entry in experiment [2], in [5], in experiment [3], in [6] and in experiment [4] was “inactive” each time.

As to `CC(=O)[O-].CC(=O)[O-].CC(=O)[O-].[Sb+3]`, in experiment [1], the activity change, negative = cytotoxic is 15.9% [at 8.44 µM]. Moreover, the activation in experiment [2] is 0.26% [at 8.08 µM]. For the same molecule, in experiment [3], the activity, negative = cytotoxicity is 16.3% [at 6.72 µM]. Moreover, the activity change, negative = cytotoxicity in experiment [4] is 10.6% [at 8.47 µM]. The activity, negative = inhibition with Aromatase (Homo sapiens) is 2.18% [at 8.47 µM].

For `COc1c2c(cc3c1OCO3)CCN(C)C2`, the Potency entry in experiment [1], in experiment [2], in experiment [5], in experiment [3], in [6] and in experiment [7] was “inactive” throughout. Moreover, the Potency entry (in [8]; with Aromatase (Homo sapiens)) was “inactive” throughout.

For the molecule `[O]=[Cr][O][Cr]=[O]`, the Potency entry in experiment [1], in [2], in [5], in [3], in [6] and in experiment [7] was “inactive” each time. For the same molecule, the Potency result (in experiment [8]; in [4]; in the experiment with Aromatase (Homo sapiens)) was “inactive” each time.

For the molecule `CCCCn1cc[n+](C)c1.[Cl][Fe-]([Cl])([Cl])[Cl]`, the Potency result (in experiment [1]; in experiment [2]; in [3]; in experiment [4]; with Aromatase (Homo sapiens)) was “inactive” in each case.

Regarding `ClC1=C(Cl)[C@]2(Cl)[C@H]3[C@H]([C@@H]4C=C[C@H]3C4)[C@@]1(Cl)C2(Cl)Cl`, the Potency in [1] was 68.5 µM (active) and 61.1 µM (active). The Potency result in experiment [5], in experiment [3], in [6], in [7], in [8] and in [4] was “inactive” throughout. For the same molecule, the Potency entry in the experiment with Aromatase (Homo sapiens) is “inactive”.

For the molecule `CC1(C)C(C=C(Cl)Cl)C1C(=O)OC(C#N)c1ccc(F)c(Oc2ccccc2)c1` (stereo not given), the Potency entry in experiment [1], in experiment [2], in experiment [5], in experiment [3], in experiment [6] and in experiment [7] was “inactive” throughout. Moreover, the Potency entry in experiment [8] and in experiment [4] was “inactive” each time.

Turning to `O=C(O)CCCCCCNC1c2ccccc2CCc2ccccc21`, the Potency entry in experiment [1], in experiment [5], in [6], in experiment [7], in experiment [8] and in [4] was “inactive” each time. Also, the Potency in experiment [2] was 23.7 µM (active).
